Data: PubChem BioAssay AID1894 (NMMLSC, 2009)
Among all 5,900 compounds or so, about 100 (1.7%) were called active. The full list was thinned out, with actives kept by preference. Unmarked numbers belong to inactive results.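 Rule for the calls: active = binding response below 72% of control, or above a set upper limit, though filed actives all read lower; inactive = the rest.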

target: Mitogen-activated protein kinase kinase kinase 3 (Homo sapiens) (UniProt Q99759); test: MEKK3 wild-type PB1 binding to MEK5, inhibitors, confirmation, biochemical, bead multiplex flow cytometry, single concentration, wildtype (AID 1894); conditions: Alexa488-MEK5 binding to MEKK3, at 10 µM, active compounds read low;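 note: 100% = DMSO only wells and 0% = binding blocked by excess unlabeled MEK5; lower values mean stronger disruption of MEK5 binding to MEKK3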
Sequence (Q99759 whole entry, looked up): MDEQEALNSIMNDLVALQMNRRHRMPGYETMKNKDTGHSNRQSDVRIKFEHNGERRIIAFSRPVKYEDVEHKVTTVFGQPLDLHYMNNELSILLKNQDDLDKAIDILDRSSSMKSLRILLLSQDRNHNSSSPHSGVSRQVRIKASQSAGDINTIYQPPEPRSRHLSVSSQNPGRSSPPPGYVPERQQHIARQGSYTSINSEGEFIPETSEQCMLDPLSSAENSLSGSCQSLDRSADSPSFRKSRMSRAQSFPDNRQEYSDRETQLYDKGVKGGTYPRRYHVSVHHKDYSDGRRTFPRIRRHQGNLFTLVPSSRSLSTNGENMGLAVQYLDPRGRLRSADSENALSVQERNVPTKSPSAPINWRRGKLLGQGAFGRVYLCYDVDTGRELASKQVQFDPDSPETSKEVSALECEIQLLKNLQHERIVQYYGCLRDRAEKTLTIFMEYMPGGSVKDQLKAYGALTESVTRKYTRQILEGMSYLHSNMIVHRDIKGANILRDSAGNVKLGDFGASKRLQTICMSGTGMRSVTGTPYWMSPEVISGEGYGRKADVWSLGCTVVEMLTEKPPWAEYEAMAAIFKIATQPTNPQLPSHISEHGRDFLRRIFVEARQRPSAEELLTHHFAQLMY

How did the binding response (% of control) turn out when `Cc1ccc2c(C)c(C(=O)N3CCN(c4ccncc4)CC3)oc2c1C` was run?
Its binding response (% of control) is 108%.

For `COc1ccccc1N=C(C)C1=C(O)COC1=O`, which binding response (% of control) is on record?
The binding response (% of control) was 102%.

How did the binding response (% of control) turn out when `CCCn1c(=N)n(CC(=O)c2ccc(Cl)c(Cl)c2)c2ccccc21` was run?
The binding response (% of control) was 109%.

Which binding response (% of control) does the source give for `CCOC(=O)c1c(NC(=O)c2ccc(S(=O)(=O)N(C)CC3CCCO3)cc2)sc2c1CC(C)(C)NC2(C)C` (configuration not stated) here?
Its binding response (% of control) is 99%.

`Cc1cn(COC/C=C/c2ccccc2)c(=O)[nH]c1=O` was tested. Which binding response (% of control) did it give?
Its binding response (% of control) is 105%.

How did the binding response (% of control) turn out when `O=C(CCCO)N/N=C/c1cc(Br)ccc1O` was run?
Its binding response (% of control) is 102%.

Which binding response (% of control) does the source give for `O=C(NCCC1=CCCCC1)c1ccc(Cl)c([N+](=O)[O-])c1` here?
Its binding response (% of control) is 106%.

How did the binding response (% of control) turn out when `CCOc1ccc(S(=O)(=O)NCCCn2ccnc2)cc1NC(C)=O` was run?
Its binding response (% of control) is 97%.

How did the binding response (% of control) turn out when `CCCCNC(=O)N1CCCC(N(C)CCc2ccc(OC)c(OC)c2)C1` (configuration not stated) was run?
Its binding response (% of control) is 102%.

How did the binding response (% of control) turn out when `CN(c1ccccc1)c1ccc(/C=c2\s/c(=C(/C#N)C(=O)C(C)(C)C)n(Cc3ccco3)c2=O)cc1` was run?
Its binding response (% of control) is 69% (active).

For `C[C@H]1CCC(=O)N([C@H](CSc2ccccc2)Cc2ccccc2)CC1`, which binding response (% of control) is on record?
The binding response (% of control) was 108%.

With `COc1cccc(NC(=S)NCCCN2CCOCC2)c1` as the compound, how does the binding response (% of control) read?
The binding response (% of control) was 106%.

With `COc1cccc(/C=N\NC(=O)C2=NNC(=O)C2C)c1O` (configuration not stated) as the compound, how does the binding response (% of control) read?
Its binding response (% of control) is 100%.

With `CCOC(=O)Cc1csc(NC(=O)CSc2nc(C)cc(=O)[nH]2)n1` as the compound, how does the binding response (% of control) read?
The binding response (% of control) was 99%.

Which binding response (% of control) does the source give for `Cc1ccc(NC(=S)N(CCCN2CCCC2)Cc2cccn2Cc2ccc(Cl)cc2)cc1` here?
Its binding response (% of control) is 104%.

How did the binding response (% of control) turn out when `C/C(CC(=O)NC(C)(C)C)=N\NC(=O)c1ccco1` was run?
Its binding response (% of control) is 100%.

How did the binding response (% of control) turn out when `CC1CCN(C2=NC(=O)/C(=C/c3cn[nH]c3-c3ccccc3)S2)CC1` was run?
The binding response (% of control) was 91%.

How did the binding response (% of control) turn out when `COc1cc(CC(=O)N/N=C/c2ccccc2)c([N+](=O)[O-])cc1OC` was run?
Its binding response (% of control) is 104%.

For `O=C(CSc1ccc(-c2ccc(F)cc2)nn1)Nc1ccc2c(c1)OCCO2`, which binding response (% of control) is on record?
Its binding response (% of control) is 104%.

`FC(F)(F)c1nc(-c2ccccc2)ncc1-c1nnnn1-c1ccccc1` was tested. Which binding response (% of control) did it give?
Its binding response (% of control) is 100%.

With `Cc1ccc(N(CCC(=O)O)S(=O)(=O)c2cccc(C(F)(F)F)c2)cc1` as the compound, how does the binding response (% of control) read?
The binding response (% of control) was 102%.

With `CCCN(CCC)c1nc2c(C)cccn2c(=O)c1/C=C1/SC(=S)N(Cc2ccco2)C1=O` as the compound, how does the binding response (% of control) read?
Its binding response (% of control) is 86%.

For `Cc1cc(C)nc(-n2ncc3c2CC(c2ccc(C(C)C)cc2)CC3=O)n1` (configuration not stated), which binding response (% of control) is on record?
The binding response (% of control) was 99%.

`N#C/C(=C\C1=C(N2CCOCC2)C(=C\c2ccccc2)/CC1)C(=O)Nc1ccccc1F` was tested. Which binding response (% of control) did it give?
Its binding response (% of control) is 27% (active).

With `Cc1cc(Cl)ccc1OCc1nc(-c2ccncc2)no1` as the compound, how does the binding response (% of control) read?
The binding response (% of control) was 79%.

Which binding response (% of control) does the source give for `CCO[C@H]1OC(C(=O)N2CCOCC2)=C[C@@H](c2ccc3c(c2)OCO3)[C@@H]1CCCO` here?
The binding response (% of control) was 104%.

`CC1(C)Cc2cccc(OCC(=O)N3CCN(c4ccc([N+](=O)[O-])cc4)CC3)c2O1` was tested. Which binding response (% of control) did it give?
The binding response (% of control) was 103%.
